Reference: PubChem BioAssay AID743025 (Vanderbilt Specialized Chemistry Center, 2013)
Unmarked numbers belong to inactive results. Active and inactive are the calls of the source.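 The calls were made as follows: active = IC50 below 10 µM at human M5 in a calcium flux test, acting as a negative modulator; inactive = the rest.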

The molecules below were run against Muscarinic acetylcholine receptor M5 (Homo sapiens) (UniProt P08912) (assay: M5 muscarinic receptor negative allosteric modulators, cell-based, single concentration, human M5 (AID 743025)). Conditions: CHO-K1 hM5, ACh EC80 calcium flux, Fluo-4; at 10 µM; hits give low values.
Chain of Muscarinic acetylcholine receptor M5 (Homo sapiens) (P08912 whole entry, looked up): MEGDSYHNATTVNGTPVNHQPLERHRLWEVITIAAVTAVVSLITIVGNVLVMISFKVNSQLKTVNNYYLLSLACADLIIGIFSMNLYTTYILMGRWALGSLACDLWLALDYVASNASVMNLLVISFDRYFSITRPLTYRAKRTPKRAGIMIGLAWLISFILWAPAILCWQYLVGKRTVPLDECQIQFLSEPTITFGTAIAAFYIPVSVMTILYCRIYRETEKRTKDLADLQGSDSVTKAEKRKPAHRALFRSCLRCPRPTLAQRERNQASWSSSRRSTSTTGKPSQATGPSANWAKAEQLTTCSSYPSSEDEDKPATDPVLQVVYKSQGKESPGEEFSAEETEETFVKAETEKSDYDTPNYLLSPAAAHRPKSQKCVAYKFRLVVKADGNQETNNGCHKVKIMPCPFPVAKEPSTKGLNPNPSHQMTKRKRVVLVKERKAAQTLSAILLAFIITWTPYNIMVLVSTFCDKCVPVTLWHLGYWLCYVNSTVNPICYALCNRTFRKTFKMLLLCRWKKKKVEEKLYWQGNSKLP

Structure (SMILES)	activity remaining
COc1ccc(C23c4ccccc4C(=O)N2CCN3C(=O)c2cccc(C(F)(F)F)c2)cc1 (stereo not given)	47.9% (active)
O=C(Nc1ccccc1)N1CCN2C(=O)c3ccccc3C12c1ccccc1 (stereo not given)	85.4%
O=C(c1ccccn1)N1CCN2C(=O)c3ccccc3C12c1ccccc1 (stereo not given)	100%
O=C(c1ccccc1)N1CCN2C(=O)c3ccccc3C12c1ccc(Cl)cc1 (stereo not given)	1.2% (active)
CSc1ccc(C(=O)N2CCN3C(=O)c4ccccc4C23c2ccccc2)cc1 (stereo not given)	58%
O=C(c1cc(F)cc(F)c1)N1CCN2C(=O)c3ccccc3C12c1ccc(Cl)cc1 (stereo not given)	3.53% (active)
O=C(c1cccc(C(F)(F)F)c1)N1CCN2C(=O)c3ncccc3C12c1ccccc1 (stereo not given)	76.6%
O=C(c1cc(F)cc(F)c1)N1CCN2C(=O)c3ccccc3C12c1ccccc1 (stereo not given)	4.21% (active)
COc1ccc(C23c4ccccc4C(=O)N2CCN3C(=O)c2ccc(C(F)(F)F)cc2)cc1 (stereo not given)	48% (active)
O=C(c1ccc(F)cc1)N1CCN2C(=O)c3ccccc3C12c1ccc(Cl)cc1 (stereo not given)	78.8%
Cc1ccccc1C(=O)N1CCN2C(=O)c3ccccc3C12c1ccccc1 (stereo not given)	50.5% (active)
O=C(NCCNC(=O)c1ccccc1C(=O)c1ccc(F)cc1)c1ccccc1	86.1%
CC(C)(C)NC(=O)N1CCN2C(=O)c3ccccc3C12c1ccccc1 (stereo not given)	83.8%
O=C(c1ccc(SC(F)(F)F)cc1)N1CCN2C(=O)c3ccccc3C12c1ccc(F)cc1 (stereo not given)	-0.72% (active)
O=C(c1ccc(Cl)c(Cl)c1)N1CCN2C(=O)c3ccccc3C12c1ccccc1 (stereo not given)	30.5% (active)
